Reference: ChEMBL document CHEMBL4513146, “CO-ADD screening of Karazin Kharkiv National University (Ukraine) compounds”
Potency and affinity values are given separately.

Tests used:
Staphylococcus aureus = settings: Concentration 32 ug.mL-1;; ASSAY_TEST Inhibition of Bacterial Growth; detection method Absorption (OD600); MEDIA CAMHB; plate type 384well; NBS; CORNING #3640; time 18 hr
Escherichia coli = settings: Concentration 32 ug.mL-1;; ASSAY_TEST Inhibition of Bacterial Growth; detection method Absorption (OD600); MEDIA CAMHB; plate type 384well; NBS; CORNING #3640; time 18 hr

Row | Compound | Inhibition (Staphylococcus aureus) [%] | Inhibition (Escherichia coli) [%]
1 | COC(=O)c1cccc(NC(=O)Cn2nc3c(Oc4ccccc4)nccn3c2=O)c1 | 3.03 | -4.6
2 | O=C(Cn1nc2c(N3CCN(c4ccccc4)CC3)nccn2c1=O)Nc1ccc2c(c1)OCO2 | 13.69 | 0.21
3 | COc1cccc(-n2ccn3c(SCC(=O)N4CCN(c5ccc(F)cc5)CC4)nnc3c2=O)c1 | 6.4 | -17.03
4 | Cc1ccc(C)c(Cn2nc3ccc(-c4ccc(C)c(C)c4)nn3c2=O)c1 | 6.01 | -0.08
5 | CC(=O)c1ccc(N2CCN(C(=O)CCc3nnc4c5cc(-c6ccccc6)nn5ccn34)CC2)cc1 | 11.68 | 2.66
6 | O=C(CSc1nnc2c(=O)n(-c3ccccc3)ccn12)Nc1ccccc1F | 8.41 | 1.53
7 | COc1ccc2[nH]cc(C(=O)CSc3nnc4c(=O)n(-c5ccc(F)cc5)ccn34)c2c1 | 14.61 | -2.83
8 | COc1ccccc1-n1ccn2c(=O)n(Cc3ccc(F)cc3Cl)nc2c1=O | 9.6 | -2.36
9 | Cc1ccc(NC(=O)Cn2nc3ccc(SC4CCCCC4)nn3c2=O)c(Cl)c1 | -1.24 | -5.46
10 | CCCCOc1ccc(-c2cc3c4nnc(SCC(=O)Nc5ccc(C)c(C)c5)n4ccn3n2)cc1 | 10.66 | -4.59
11 | CC1CCCN(c2nccn3c(=O)n(CC(=O)Nc4ccc(F)cc4F)nc23)C1 (stereo unspecified) | -0.93 | -3.03
12 | Cc1cc(C)cc(Nc2nc(C)cc3nn(CC(=O)NC4CCCCC4)c(=O)n23)c1 | 14.04 | -1.15
13 | O=C(CSc1nnc2c(=O)n(-c3ccccc3)ccn12)Nc1cccc(F)c1 | 13 | -3.48
14 | CC1CCCN(c2nccn3c(=O)n(CC(=O)Nc4ccc(Br)cc4F)nc23)C1 (stereo unspecified) | 12.44 | 0.2
15 | CCc1nnc2c(S(=O)(=O)N(Cc3cccc(OC)c3)c3ccc(F)cc3)cccn12 | -5.69 | -8.61
16 | CCCNC(=O)Cn1nc2n(Cc3cccs3)c(=O)c3sccc3n2c1=O | 6.83 | -4.01
17 | O=S(=O)(c1ccc2nncn2c1)N(Cc1cc(F)cc(F)c1)c1ccccc1 | 0.37 | -13.22
18 | O=C(Cn1nc2c(Oc3ccc(Cl)cc3)nccn2c1=O)Nc1ccc2c(c1)OCO2 | 6.57 | -7
19 | Cc1nnc2c(=O)n(CC(=O)NC3CCCC3)c3ccccc3n12 | 4.23 | -6.29

Row | Compound | Inhibition (Staphylococcus aureus) [%] | Inhibition (Escherichia coli) [%]
20 | O=S(=O)(c1ccc2nncn2c1)N(Cc1cccc(Cl)c1)c1ccccc1 | 11.21 | -3.7
21 | COc1cccc(-n2ccn3c(SCC(=O)Nc4ccc5c(c4)OCCO5)nnc3c2=O)c1 | 11.59 | -2.35
22 | COc1cccc(NC(=O)Cn2nc3ccc(SCc4ccc(Cl)cc4)nn3c2=O)c1 | -4.03 | 0.27
23 | Cc1cccc(Oc2nccn3c(=O)n(CC(=O)N4CCN(c5ccc(F)cc5)CC4)nc23)c1C | 3.93 | -6.71
24 | COc1ccccc1N1CCN(C(=O)CSc2nc3ccccc3n3c(C(C)C)nnc23)CC1 | 1.01 | 3.41
25 | COc1cccc(-n2ccn3c(SCc4ccc(Cl)cc4)nnc3c2=O)c1 | -2.27 | 1.4
26 | COc1ccc2[nH]cc(C(=O)CSc3nnc4c(=O)n(-c5ccc(C)c(C)c5)ccn34)c2c1 | 17.24 | -2.44
27 | CCOc1ccc(-n2ccn3c(SCC#N)nnc3c2=O)cc1 | 8.92 | 2.37
28 | N#CCn1nc2n(Cc3ccccc3)c(=O)c3ccccc3n2c1=O | 14.89 | 2.96
29 | O=C(CSc1nnc2c3cc(-c4ccc(F)cc4)nn3ccn12)NCc1ccccc1Cl | 1.62 | -6.39
30 | COc1ccc(N2CCN(C(=O)Cn3nc4c(Oc5ccc(C)cc5)nccn4c3=O)CC2)cc1 | 4.51 | -5.74
31 | COc1ccc(NC(=O)Cn2nc3nc(N4CCOCC4)ccn3c2=O)cc1F | -2.35 | -9.58
32 | CCOc1ccccc1NC(=O)Cn1nc2c(Oc3ccccc3)nccn2c1=O | 5.93 | -3.4
33 | COc1ccc(NC(=O)Cn2nc3c(SC4CCCCC4)nccn3c2=O)cc1Cl | -11.83 | -6.21
34 | Cc1ccc(NC(=O)Cn2nc3ccc(-c4ccc(Cl)cc4)nn3c2=O)cc1 | 0.77 | -0.85
35 | O=S(=O)(c1ccc2nncn2c1)N(Cc1cccc(F)c1)c1ccc2c(c1)OCCO2 | 1.17 | -4.29
36 | CC(C)Sc1ccc2nn(CC(=O)Nc3ccccc3F)c(=O)n2n1 | -5.65 | 3.66
37 | CCOc1ccc(C(=O)Cn2nc3n(Cc4ccccc4OC)c(=O)c4sccc4n3c2=O)cc1 | -7.18 | -6.25
38 | Cc1ccccc1CSc1nnc2c(=O)n(-c3ccc(F)cc3)ccn12 | 16.33 | -5.51
